NPR1 antag: human Npr1 receptor antagonism. P16066. HEK293 hNpr1 GloSensor cGMP, ANP-stimulated luminescence. Potency, µM (titrated, usually from 46.3 µM), inactives show at the top dose activity change, negative = inhibition, hits mostly inhibitors. 76,000 tested, 1.6% active. AID 1347048; calls by dose curve; further: on the % scale 0 is the no-effect control and ±100 the full control effect; nearly all actives have a fitted effect of over 60% in size
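HEK293 cells stably expressing human Npr1 and cGMP GloSensor pGS-40F, loaded 2 h with 2% GloSensor reagent, given compound 30 min at room temperature. Luminescence read before and 20 min after 0.1 nM hNppA.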
HEK cytotox: HEK 293 cell cytotoxicity; HEK 293 viability, ATP luminescence (CellTiter-Glo), 48-72 h; Potency, µM (series often up to 115 µM), for inactives: at the highest dose activity change, negative = cytotoxicity, usual class: inhibitors; 94,000 tested, 6.6% active; further: on the % scale 0 is the no-effect control and ±100 the full control effect; nearly all actives have a fitted effect of over 60% in size
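Viability of HEK 293 cells, plated at 250 cells/well, was judged by cellular ATP after compound treatment for 48 or 72 hr. Luminescence was imaged 10 min after CellTiter-Glo addition at room temperature.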
3T3 cytotox: cytotoxic compounds in NIH 3T3 cells; NIH 3T3 viability, CellTiter-Glo ATP luminescence, 48-72 h; Potency, µM (titrated, usually from 96.7 µM), without a hit: at the highest dose activity change, negative = cytotoxicity, most hits filed as inhibitors; 94,000 tested, 4.3% active; AID 1345082; further: on the % scale 0 is the no-effect control and ±100 the full control effect; nearly all actives have a fitted effect of over 55% in size
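First NIH 3T3 cells are plated at 400 cells/well; next compound is pinned in; then plates incubate 48 or 72 hr at 37 °C; finally CellTiter-Glo is added and luminescence read after 10 min.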
FLuc inh-1: blocks purified firefly luciferase enzyme activity | purified P. pyralis luciferase, luminescence, biochemical | Potency, µM (series often up to 115 µM), actives largely listed as inhibitors | 76,000 tested, 2.5% active | AID 1347043; further: on the % scale 0 is the no-effect control and ±100 the full control effect; nearly all actives have a fitted effect of over 65% in size
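FLuc 10nM, D-luciferin 10uM, ATP 10uM, Mg acetate 10mM, Tris acetate pH 7.5, Tween/BSA; cpd qHTS; enzyme added last; CCD luminescence.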
GPT2 inhibitor: GPT2 alanine aminotransferase inhibition | Recombinant GPT2, coupled pyruvate oxidase/HRP Amplex Red fluorescence | Potency, µM (highest dose often 57.7 µM), for inactives: at the highest dose activity change, negative = inhibition, hits mostly inhibitors | 100,000 tested, 0.25% active | AID 1671188; further: on the % scale 0 is the no-effect control and ±100 the full control effect; nearly all actives have a fitted effect of over 60% in size
Target sequence (Q8TD30 whole entry, looked up): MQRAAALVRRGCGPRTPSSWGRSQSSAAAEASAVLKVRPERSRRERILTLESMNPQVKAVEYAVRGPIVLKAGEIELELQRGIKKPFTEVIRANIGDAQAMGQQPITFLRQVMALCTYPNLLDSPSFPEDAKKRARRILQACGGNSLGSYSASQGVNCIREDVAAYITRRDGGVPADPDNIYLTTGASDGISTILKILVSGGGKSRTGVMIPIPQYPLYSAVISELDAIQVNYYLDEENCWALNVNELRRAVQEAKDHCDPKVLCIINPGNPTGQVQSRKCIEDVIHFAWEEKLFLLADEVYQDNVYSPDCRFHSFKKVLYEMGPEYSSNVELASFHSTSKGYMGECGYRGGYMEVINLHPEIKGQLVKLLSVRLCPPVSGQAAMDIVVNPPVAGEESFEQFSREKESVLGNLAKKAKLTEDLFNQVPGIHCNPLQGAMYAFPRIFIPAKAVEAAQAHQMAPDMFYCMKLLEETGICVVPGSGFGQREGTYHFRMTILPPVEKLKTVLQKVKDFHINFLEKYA
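GPT2 10ng/uL, a-KG 250uM, L-Ala 2mM, HEPES pH7.5 + 0.0001% Tween; 30 min RT. Then Amplex mix (PO/HRP/ThPP), 30 min RT dark, fluorescence. AOA 50uM used as positive control.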
FLuc SDR no ATP: binders stabilizing firefly luciferase, without ATP. shares compounds with FLuc inh-1. Purified FLuc-C-HiBiT, Nano-Glo HiBiT luminescence, no ATP. Potency, µM (doses to about 32.7 µM), for the others: at the highest dose activation (signal gain), most hits filed as activators. 1,300 tested, 7.8% active. AID 1963318; further: nearly all actives have a fitted effect of over 55% in size
FLuc SDR ATP: binders stabilizing firefly luciferase, plus ATP; AID 1963319; 1,300 tested, 8.7% active; Potency, µM (doses to about 32.7 µM), for the others: at the highest dose activation (gain of signal), hits mostly activators; purified FLuc-C-HiBiT + ATP, HiBiT complementation luminescence; shares compounds with FLuc inh-1;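 further: signal reports ligand binding via conformational change of the enzyme rather than luciferase catalysis; % of control where 0% means no effect; nearly all actives have a fitted effect of over 55% in size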
FLuc inh-2: blocks firefly luciferase enzymatic activity; Potency, µM (doses to about 32.7 µM), without a hit: at the top dose activity change, negative = inhibition, most hits filed as inhibitors; AID 1963320; 1,300 tested, 42% active; purified FLuc-C-HiBiT enzyme, luciferin luminescence; shares compounds with FLuc inh-1; further: on the % scale 0 is the no-effect control and ±100 the full control effect; nearly all actives have a fitted effect of over 70% in size
The depositor's hits bear a star; i = inactive; ? = inconclusive; / = not tested or not shown; [ ] = remark or other dose. A selection: hits, their analogues and other compounds. The true share with any hit is near 10%. Unless noted, the call rests on the fitted dose curve; in most records, active means well fitted curve in the direction sought with a large enough effect; inconclusive means small, poorly fitted or top-dose-only effect, or another doubt; inactive means no such curve, though single readings can be large; an effect the other way counts as inactive or inconclusive. Potency means the concentration at half of the fitted maximal effect.

SMILES | NPR1 antag | HEK cytotox | 3T3 cytotox | FLuc inh-1 | GPT2 inhibitor | FLuc SDR no ATP | FLuc SDR ATP | FLuc inh-2
COc1ccc(-c2nc3ccccc3s2)cc1NC(=O)c1cccc([N+](=O)[O-])c1C | / | / | / | / | / | 15% | 14% | 6.2µM*
O=C(CC[C@@H]1CNC(=O)[C@@H]2C[C@H](NCc3ccccn3)CN12)NCc1ccc(F)cc1 | 3%[70.6 µM] | ? | ? | i | i | / | / | /
CCN1Cc2cc(OC)ccc2N(CC(O)COc2ccc(OC)cc2)CCC1=O (stereo unspecified) | / | -31% | ? | / | / | / | / | /
O=C(CC(c1ccccc1)c1ccc2c(c1)OCO2)N1CCSCC1 (stereo unspecified) | ? | ? | -25% | i | -2% | / | / | /
Cn1ncc2c(C(=O)NCCCl)cc(-c3ccccc3C(F)(F)F)nc21 | / | -5% | -23% | / | / | / | / | /
Cc1cn2nc(C(=O)N3CCC(NC(=O)Cc4c[nH]c5ccccc45)CC3)cc2c(=O)[nH]1 | 1% | 3% | i | i | -18% | / | / | /
N#Cc1c(NC(=O)c2cccc3ccccc23)sc2c1CCCC2 | / | / | / | / | -7% | 12% | 8% | -20%
Cc1ccc(C(=O)NCCn2ccn3nc(-c4ccc(C)c(C)c4)cc3c2=O)cc1 | 0% | -2% | -9% | i | -11% | / | / | /
CC(C)c1ccc(C(=O)Nc2ccc(-c3nc4ccccc4s3)c(Cl)c2)cc1 | / | / | / | / | / | 12% | 7% | -9%
CN(C)Cc1cc(C[C@@H]2C[C@H](NCc3ccc(F)cc3)C2(C)C)no1 | 6%[70.6 µM] | ? | ? | i | 4%[88.5 µM] | / | / | /
Nc1ncnc2c1ncn2[C@@H]1O[C@H](CO)[C@@H](O)[C@H]1O | / | / | / | / | -2% | / | / | /
COc1cc(OC)cc(C(=O)Nc2ccc(-c3nc4ccccc4s3)cc2C)c1 | / | / | / | / | / | 13% | 11% | 3%
O=S(=O)(CCNc1cc(C2CC(O)C2)ncn1)c1ccc(F)cc1 (stereo unspecified) | -3% | i | 5% | i | -9% | / | / | /
CCS(=O)(=O)N1CCCC(n2c(C)cnc2C2CC2)C1 (stereo unspecified) | 1% | -8% | -16% | i | ? | / | / | /
C=CCCC(=O)N1CCOc2c(O)cc(-c3nc4ccccc4s3)cc2C1 | -26% | 50µM* | ? | ? | -2% | 12% | 9% | -17%
COc1ccc(C(=O)Nc2ccccc2-c2nc3ccccc3s2)cc1OC | / | / | / | / | / | 13% | 9% | 0%
CCS(=O)(=O)c1cccc(C(=O)Nc2ccc(-c3nc4ccccc4s3)c(O)c2)c1 | / | / | / | / | / | 4% | 4% | ?
CC1(C(=O)NCc2cnccn2)CCc2cnc(Nc3ccccc3)nc21 (stereo unspecified) | 4%[70.6 µM] | ? | ? | i | -15%[88.5 µM] | / | / | /
Cc1ccc(-c2cccc(COc3cnc4c(ccn4CC(=O)O)c3)c2)cc1C | / | / | / | / | / | 10%[49.3 µM] | 7%[49.3 µM] | ?
O=C(COC(=O)c1cc(-c2cccs2)nc2ccccc12)c1ccc(Br)cc1 | / | / | / | / | / | 14% | 8% | -18%
CCC(=O)N1CCc2c(C(=O)O)cccc21 | -5% | -8% | -24% | 28µM* | 2% | 9% | 19% | -13%
Cc1ccc(Cn2c(C3CCN(C(=O)c4ccc(C)s4)CC3)n[nH]c2=O)cc1 | 1% | -6% | -18% | i | 5% | / | / | /
C[S+](=O)([O-])NCCNC(=O)c1cccc(-c2ccc(C(F)(F)F)cc2)c1 | / | ? | ? | / | i | / | / | /
CC(=O)c1cccc(NC(=O)CN2C(=O)NC(c3ccc(C)cc3)C3=C2COC3=O)c1 (stereo unspecified) | 0% | ? | -24% | i | i | / | / | /
COc1cccc(CN2CCCOCCNC(=O)CC2)c1 | 6% | -8% | 0% | i | 1% | / | / | /
SMILES | NPR1 antag | HEK cytotox | 3T3 cytotox | FLuc inh-1 | GPT2 inhibitor | FLuc SDR no ATP | FLuc SDR ATP | FLuc inh-2
COc1ccc(-c2cc3c(=O)n(CCNC(=O)c4c(F)cccc4Cl)ccn3n2)cc1 | -23% | ? | -15% | 3.2µM* | i | ? | ? | ?
Cc1noc(C)c1Cc1c(C(=O)NC2CCc3n[nH]c(=O)n3CC2)noc1C (stereo unspecified) | 2% | ? | -3% | i | i | / | / | /
COc1ccc(-c2cc(N3CCCC(NC(=O)c4c[nH]c5ccccc45)C3)n[nH]2)cc1 (stereo unspecified) | -20% | ? | ? | 10µM* | -23% | 17% | 10% | ?
CNC(=O)c1cccc(-c2cnc3[nH]cc(CC(=O)Nc4ccccc4C)c3c2)c1 | 0%[70.6 µM] | ? | ? | ? | 1%[88.5 µM] | / | / | /
Cc1noc(C)c1Cc1c(C(=O)NCC23CCC=C2N(C)C(=O)CC3)noc1C (stereo unspecified) | 6% | -3% | -5% | i | i | / | / | /
c1cncc(Nc2cc3c(cn2)CN(Cc2cnc[nH]2)CCN3)c1 | / | / | / | / | / | 11% | 9% | -8%
O=C(O)[C@@H]1CN(Cc2ccccc2)C[C@@H]1C(=O)N1CCOCC1 | -11% | -16% | -17% | i | i | / | / | /
O=C(Nc1ccc(-c2nc3ccccc3s2)c(O)c1)c1ccccc1F | / | / | / | / | / | 14% | 11% | -16%
Cc1ccc(NC(=O)N2CCC(CCNC(=O)c3ccsc3)CC2)cc1 | 1% | -3% | -7% | ? | i | / | / | /
COc1ccc(C(=O)N2CCC3(CC2)N=C(c2cccc(Br)c2)NO3)cc1OC | ? | ? | ? | i | i | / | / | /
O=C1NCCCCCCN(C(=O)c2ccco2)[C@H]2C[C@H](C(=O)N3CCN(c4ccccn4)CC3)C[C@@H]12 | -5% | 2% | i | i | 5% | / | / | /
CCc1ccc(CN2CCCC(CNC(=O)c3cccc(OC)c3OC)C2)o1 (stereo unspecified) | 6% | ? | -3% | i | ? | / | / | /
CCN1c2cc(C(=O)Nc3cccc(C)c3)ccc2C(=O)N2CCCCCC21 (stereo unspecified) | -2% | ? | ? | i | 2% | / | / | /
CC(=O)N1CCNc2cc(-c3cccc(N4CCOCC4)c3)ncc2C1 | / | / | / | / | / | 24%[49.3 µM] | 17%[49.3 µM] | ?
CC(=O)N1CCN(C(=O)c2cc(-c3ccccc3C(F)(F)F)nc3c2cnn3C)CC1 | / | 1% | -14% | / | / | / | / | /
COc1ccc(NC(=O)Nc2ccc(C)n(CC(=O)N3CCCC(C)C3)c2=O)cc1 (stereo unspecified) | 4% | -16% | -29% | 7.1µM* | 4% | ? | ? | 7.9µM*
O=C(c1ccc2c(c1)OCO2)N1[C@@H](c2ccccc2)[C@@H](CO)C[C@]12CCCCNC2=O | / | -16% | ? | / | / | / | / | /

Compound activity deposited in PubChem BioAssay by National Center for Advancing Translational Sciences (NCATS).
